Source: PubChem BioAssay
Active and inactive are the calls of the source.

How the values were obtained:
[1] = small molecules captured by biotinylated probe aFSTL3 – biochemical, small-molecule microarray, fluorescence 635/667, stem cell growth factor project, primary screen (AID 1064); conditions: higher = more signal;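 further: measures binding of the biotinylated anti-FSTL3 antibody to printed compounds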
[2] = binders from COS7 lysate, DM2A8 probe, primary screen, torsin A project, cell lysate, small-molecule microarray, fluorescence 635/667 (AID 1065); conditions: higher = more signal, COS7 lysate expressing mutant human TOR1A
[3] = small molecules captured by biotinylated probe aFGF2 – biochemical, small-molecule microarray, fluorescence 635/667, stem cell growth factor project, primary screen (AID 1067); conditions: higher = more signal;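 further: measures binding of biotinylated aFGF2 protein to printed compounds on slides; z-score merges feature fluorescence and signal-to-noise across triplicate slides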
[4] = small molecules captured by biotinylated probe aFGF10 – biochemical, small-molecule microarray, fluorescence 635/667, stem cell growth factor project, primary screen (AID 1071); conditions: higher = more signal;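 further: score merges 667 nm spot intensity and signal to noise from triplicate slides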
[5] = biological target: Neurogenic locus notch homolog protein 2 (Homo sapiens) (UniProt Q04721); assay: small molecules binding Notch2 protein – biochemical, small-molecule microarray, 635 nm fluorescence, stem cell growth factors, primary screen (AID 1073); conditions: higher = more signal
[6] = biological target: Pro-neuregulin-1, membrane-bound isoform (Homo sapiens) (UniProt Q02297); assay: small molecules binding neuregulin-1 protein – biochemical, small-molecule microarray, fluorescence 635/667, psychiatric disease protein project, primary screen (AID 1075); conditions: NRG1 binding, 635 nm fluorescence, higher = more signal;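 further: score combines 667 nm spot fluorescence with signal to noise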
[7] = test system: Neuregulin-1 EGF-like domain; assay: small molecules binding NRG1 EGF domain – biochemical, small-molecule microarray, 635 nm fluorescence, primary screen (AID 1081); conditions: higher = more signal;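 further: binding of the protein to compounds printed on small-molecule microarray slides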
[8] = FRG1 expression reporter modulators in myotubes – cell-based, C2C12 myotubes, firefly/Renilla luciferase, luminescence, FRG1 inhibition for FSHD, primary screen (AID 1084); conditions: FRG1 promoter luciferase, higher = more signal, called active from +8 up or from −8 down
[9] = small molecules captured by biotinylated probe aFST – biochemical, small-molecule microarray, fluorescence 635/667, stem cell growth factor project, primary screen (AID 1086); conditions: higher = more signal;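 further: score merges 667 nm fluorescence with signal-to-noise of each printed compound spot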
[10] = binders of probe aHhip on microarray, primary screen, stem cell growth factor project, biochemical, small-molecule microarray, fluorescence 635/667 (AID 1087); conditions: higher = more signal;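 further: score merges spot fluorescence at 667nm with spot signal to noise ratio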

Chain of Neurogenic locus notch homolog protein 2 (Homo sapiens) (Q04721 whole entry, looked up, canonical isoform): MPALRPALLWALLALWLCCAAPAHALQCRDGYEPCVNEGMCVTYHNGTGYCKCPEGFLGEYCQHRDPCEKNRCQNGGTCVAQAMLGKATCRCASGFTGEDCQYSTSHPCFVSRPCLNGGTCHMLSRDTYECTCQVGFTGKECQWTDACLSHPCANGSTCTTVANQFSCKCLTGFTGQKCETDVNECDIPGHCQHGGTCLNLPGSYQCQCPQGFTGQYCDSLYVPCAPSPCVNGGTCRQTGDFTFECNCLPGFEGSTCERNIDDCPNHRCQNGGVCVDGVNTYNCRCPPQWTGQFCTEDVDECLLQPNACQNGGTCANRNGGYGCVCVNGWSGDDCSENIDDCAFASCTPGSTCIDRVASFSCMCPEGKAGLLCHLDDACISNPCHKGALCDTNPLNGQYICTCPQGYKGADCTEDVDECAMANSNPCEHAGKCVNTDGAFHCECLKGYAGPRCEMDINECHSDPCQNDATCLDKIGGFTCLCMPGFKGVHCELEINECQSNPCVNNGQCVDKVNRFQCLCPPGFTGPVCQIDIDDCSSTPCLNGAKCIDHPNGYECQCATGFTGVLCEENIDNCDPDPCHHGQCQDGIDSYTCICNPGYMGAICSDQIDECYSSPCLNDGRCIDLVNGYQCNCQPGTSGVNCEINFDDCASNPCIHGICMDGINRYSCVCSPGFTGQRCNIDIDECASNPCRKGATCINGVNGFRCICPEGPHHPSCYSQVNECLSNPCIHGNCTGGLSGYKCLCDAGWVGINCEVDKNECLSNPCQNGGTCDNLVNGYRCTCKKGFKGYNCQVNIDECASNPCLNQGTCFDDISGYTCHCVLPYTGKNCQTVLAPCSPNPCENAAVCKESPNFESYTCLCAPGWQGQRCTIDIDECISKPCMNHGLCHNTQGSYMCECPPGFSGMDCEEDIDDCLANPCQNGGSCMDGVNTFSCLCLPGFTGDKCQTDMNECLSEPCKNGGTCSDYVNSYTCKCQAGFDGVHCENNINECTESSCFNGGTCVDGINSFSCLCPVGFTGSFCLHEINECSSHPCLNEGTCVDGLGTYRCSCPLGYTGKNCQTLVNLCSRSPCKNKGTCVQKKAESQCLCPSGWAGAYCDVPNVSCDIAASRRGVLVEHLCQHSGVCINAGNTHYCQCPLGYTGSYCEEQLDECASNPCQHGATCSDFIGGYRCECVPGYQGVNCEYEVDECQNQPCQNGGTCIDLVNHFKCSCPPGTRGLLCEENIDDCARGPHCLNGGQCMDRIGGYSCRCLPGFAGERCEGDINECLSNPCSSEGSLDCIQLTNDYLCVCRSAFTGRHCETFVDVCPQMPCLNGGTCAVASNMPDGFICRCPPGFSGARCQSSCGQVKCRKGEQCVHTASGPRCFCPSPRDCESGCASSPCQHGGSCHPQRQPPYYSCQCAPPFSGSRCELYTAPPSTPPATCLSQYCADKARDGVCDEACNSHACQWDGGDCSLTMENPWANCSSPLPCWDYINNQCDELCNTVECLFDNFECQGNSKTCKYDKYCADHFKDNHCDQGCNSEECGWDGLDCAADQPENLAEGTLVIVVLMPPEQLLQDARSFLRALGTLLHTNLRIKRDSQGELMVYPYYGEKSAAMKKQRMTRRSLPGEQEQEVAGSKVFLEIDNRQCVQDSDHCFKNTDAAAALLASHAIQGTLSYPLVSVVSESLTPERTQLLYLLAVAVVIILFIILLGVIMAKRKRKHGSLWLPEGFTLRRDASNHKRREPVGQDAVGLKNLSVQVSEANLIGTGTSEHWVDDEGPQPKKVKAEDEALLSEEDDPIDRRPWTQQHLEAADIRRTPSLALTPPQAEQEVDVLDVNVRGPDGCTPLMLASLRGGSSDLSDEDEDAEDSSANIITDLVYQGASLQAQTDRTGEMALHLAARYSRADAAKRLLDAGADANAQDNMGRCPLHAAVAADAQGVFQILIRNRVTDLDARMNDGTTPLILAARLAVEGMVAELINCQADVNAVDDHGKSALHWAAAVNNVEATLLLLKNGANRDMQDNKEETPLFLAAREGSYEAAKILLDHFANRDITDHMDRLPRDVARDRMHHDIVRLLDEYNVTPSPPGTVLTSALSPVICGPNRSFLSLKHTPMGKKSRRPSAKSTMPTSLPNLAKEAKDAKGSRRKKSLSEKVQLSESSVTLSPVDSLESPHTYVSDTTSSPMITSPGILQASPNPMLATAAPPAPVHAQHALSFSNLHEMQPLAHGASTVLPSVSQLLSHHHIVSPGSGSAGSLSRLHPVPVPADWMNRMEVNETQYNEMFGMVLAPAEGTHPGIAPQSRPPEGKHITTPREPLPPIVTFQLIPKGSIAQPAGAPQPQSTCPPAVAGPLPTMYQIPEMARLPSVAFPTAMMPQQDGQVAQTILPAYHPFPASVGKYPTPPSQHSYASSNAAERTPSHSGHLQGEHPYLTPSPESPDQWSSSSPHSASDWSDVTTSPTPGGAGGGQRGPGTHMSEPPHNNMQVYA
Chain of Pro-neuregulin-1, membrane-bound isoform (Homo sapiens) (Q02297 whole entry, looked up, the tested form may be a part, canonical isoform): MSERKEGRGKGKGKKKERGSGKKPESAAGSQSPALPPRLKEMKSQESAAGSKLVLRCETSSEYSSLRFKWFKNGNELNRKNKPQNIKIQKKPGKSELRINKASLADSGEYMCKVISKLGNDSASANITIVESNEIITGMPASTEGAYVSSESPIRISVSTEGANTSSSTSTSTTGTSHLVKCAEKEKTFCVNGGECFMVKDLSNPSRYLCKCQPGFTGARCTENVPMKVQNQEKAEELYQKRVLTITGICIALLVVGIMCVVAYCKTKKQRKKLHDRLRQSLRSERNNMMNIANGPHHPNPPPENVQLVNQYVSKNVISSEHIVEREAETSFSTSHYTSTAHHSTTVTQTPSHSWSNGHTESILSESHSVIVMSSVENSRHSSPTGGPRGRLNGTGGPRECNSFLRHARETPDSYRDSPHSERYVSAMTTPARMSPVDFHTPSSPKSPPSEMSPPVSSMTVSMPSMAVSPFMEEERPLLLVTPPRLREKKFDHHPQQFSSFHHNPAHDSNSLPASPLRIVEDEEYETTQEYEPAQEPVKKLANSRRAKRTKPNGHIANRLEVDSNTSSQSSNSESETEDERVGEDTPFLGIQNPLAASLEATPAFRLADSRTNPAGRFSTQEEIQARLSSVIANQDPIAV

Compound	composite z-score [1]	composite z-score [2]	composite z-score [3]	composite z-score [4]	composite z-score [5]	composite z-score [6]	composite z-score [7]	z-score [8]	composite z-score [9]	composite z-score [10]
C=CCN1C(=O)[C@]2(O[C@H](CCn3cc(CCO)nn3)[C@@H]([Si](C)(C)c3ccc(OC)cc3)[C@@H]2C)c2cc(N3CCOC3=O)ccc21	-0.0415	0.0421	-0.152	0.0622	-0.447	1.05	1.18	-3.36 (inactive)	-0.414	-0.261
C=COC[C@H]1CN2[C@@H](CC[C@@H](C)[C@@H]2c2ccc(Br)cc2)C(=O)O1	-0.6	0.268	-0.151	0.581	0.793	0.0578	1.12	-0.688 (inactive)	0.355	0.0373
COCCCNC(=O)[C@]1(Cc2ccccc2)N=C(c2ccc(OCCCO)cc2)O[C@@H]1c1ccccc1	0.206	-0.0225	-0.01	0.791	0.967	1.54	1.04	-1.33 (inactive)	0.584	-0.0645
O=C1O[C@@H](c2ccccc2)[C@@H](c2ccccc2)N2[C@@H](c3ccc(OCCO)cc3)[C@]3(C(=O)Nc4ccc(C#CCCO)cc43)[C@@H](C(=O)N3CCCCCCC3)[C@H]12	3.26	2.28	0.702	1.12	1.36	2.02	1.18	-1.99 (inactive)	3.04	2.53
CC(C)=NOCc1cccc(-c2cc(-c3ccccc3)no2)c1	-0.575	0.221	-0.0767	0.717	0.0486	0.205	0.345	0.603 (inactive)	0.376	0.0024
CC[C@@H](c1ccccc1)n1c(=O)n2n(c1=O)[C@H]1[C@H](O)[C@@H]3O[C@@H]3C(=NOCC(C)C)[C@H]1CC2	-0.427	0.428	-0.119	0.0304	0.409	-0.0258	0.493	0.0491 (inactive)	0.0308	-0.0994
CO[C@H]1O[C@H](CO)[C@@H](OC(=O)Nc2ccc(C#N)cc2)[C@H](OC(=O)c2cc3ccccc3[nH]2)[C@H]1OC(=O)c1cc2ccccc2[nH]1	0.0407	1.3	0.062	1.16	1.04	1.75	1.24	-1.79 (inactive)	0.462	-0.0645
COC(=O)[C@H](C)NC(=O)[C@@H](C)CO	-0.329	1.2	-0.116	0.75	0.591	0.515	1.04	-0.256 (inactive)	0.357	0.316
CCCC[C@@H](O)C1=C(C)C[C@H]2C(=O)N(Cc3ccccc3)C(=O)[C@H]2[C@H]1CO	-0.531	0.709	-0.0564	0.185	-0.0286	0.0467	-0.322	0.778 (inactive)	-0.0982	-0.0237
C=CC[C@@H]1C=C[C@H](ON=C(C)CCN2CCc3nc(CC)c(CC)cc3C2)[C@@H](CO)O1	0.332	1.43	-0.0593	-0.21	0.0383	-0.21	0.987	2.55 (inactive)	0.553	-0.123
CCOC(=O)C1=CC[C@H]2C(=O)N(CC)C(=O)[C@@H]12	-0.537	0.448	-0.0715	0.772	0.937	0.98	1.11	0.937 (inactive)	0.406	0.176
C=C(COC)/C(=C/C[C@H](OC(=O)c1ccncc1)c1ccc(CO)o1)c1cc(C(=O)OC)ccc1OC	-0.393	0.649	0.0026	0.905	0.614	0.407	0.716	0.0676 (inactive)	0.404	-0.123
CC(C)C[C@@H]1NC(=O)[C@H]2C[C@@H](C(=O)O)[C@@H](c3ccc(O)cc3)N2C1=O	1.29	1.31	-0.087	-0.211	-0.506	1.47	1.29	6.75 (inactive)	0.123	0.613
CC(CCC(=O)OC[C@H]1O[C@H](C#Cc2ccccc2)C=C[C@@H]1Oc1ccc(C)cc1)=NOC[C@@H](O)[C@H]1O[C@@H]2OC(C)(C)O[C@@H]2[C@H]1O	-0.378	-0.587	-0.229	-0.44	-0.836	-0.116	-0.0458	0.0054 (inactive)	-0.865	-0.172
O=C1[C@H]2[C@H]3[C@H](O)[C@H](O)CC(=NOC[C@@H](O)COCc4ccco4)[C@H]3CC[C@H]2C(=O)N1C1CCCCC1	-0.749	2.19	-0.254	-0.39	-0.24	-0.394	0.403	-0.784 (inactive)	0.101	-0.156
CC1(C)OCC(C(O)C2=CCCCC2=O)CO1 (stereo not given)	-0.495	0.547	-0.0607	0.54	0.214	0.366	0.979	0.119 (inactive)	0.753	0.065
N#Cc1ccc(NN2C(C(O)c3cccc4ccccc34)C=CC3C(=O)N(c4ccccc4)C(=O)C32)cc1 (stereo not given)	-0.0622	-0.182	0.158	0.829	1.65	1.63	1.21	0.025 (inactive)	0.889	0.0695
